# Assay results from PubChem BioAssay AID1347075 (National Center for Advancing Translational Sciences (NCATS), 2019).
# Screen size: about 400,000 compounds; about 5,500 (1.4%) were called active. Not shown: some 9% with an inconclusive outcome. Calls come from the whole dose curve; as a rule, active = well fitted cell-killing curve with a large enough effect; inconclusive = small, poorly fitted or top-dose-only effect, or effect the other way; inactive = flat fitted curve, though single readings scatter. This excerpt belongs to a sample that is enriched for actives.
# Test: qHTS assay for MDR1-selective chemotherapeutics: Primary screen using the parental adenocarcinoma cell KB-3-1; note: nearly all actives have a fitted effect of over 60% in size
# Conditions: KB-3-1 viability, CellTiter-Glo ATP luminescence, 72 h; series mostly up to 46.1 µM; activity change, negative = cytotoxic: at the top concentration
# In short: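 Here the drug-naive KB-3-1 line serves as comparator for MDR sub-line selectivity; cells received compound titrations, 72 h at 37 °C, then CellTiter-Glo readout.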
# % is set by controls: 0 for no effect and ±100 for the full control effect; potency is the fitted concentration of half-maximal effect.
Compound,"activity change, negative = cytotoxic",Potency
CCOC(=O)c1nnn(CC(=O)NC(=O)Nc2ccccc2F)c1C(=O)OCC,18.1% (inactive),–
N#Cc1ccc(OCC(=O)Nc2nc(-c3ccccn3)cs2)cc1,–,16.4 µM (active)
COCCNC(=O)c1ccc(S(=O)(=O)c2ccc(Cl)cc2)c(NC(C)=O)c1,-5.96% (inactive),–
COc1ccc(CCN2C(=O)N(c3cccc(OC)c3)C(=O)C2CC(=O)Nc2ccccc2)cc1 (stereo unspecified),0% (inactive),–
Cc1ccc(C=O)cc1Cl,-8.55% (inactive),–
C/C(=N\N)c1c(-c2ccccc2)c2cc(Br)ccc2[nH]c1=O,-0.927% (inactive),–
Cn1c(-c2ccccc2)c[n+]2c1CCCCC2,-0.0167% (inactive),–
COc1ccc(CNC(=O)c2ccc3c(c2)nc2n3CCOC2)c(OC)c1,8.73% (inactive),–
COc1ccc(OC)c(NC(=O)Cn2c(=O)n(Cc3ccccc3)c(=O)c3ccccc32)c1,-13.4% (inactive),–
O=C(CNS(=O)(=O)c1cccs1)N1CCN(c2ccccc2Cl)CC1,5.47% (inactive),–
O=C(NCC(c1cccnc1)N1CCc2ccccc21)c1cccc(C(F)(F)F)c1 (stereo unspecified),-8.05% (inactive),–
CC(C)C1C(=O)N(Cc2cn(CCC3OCCO3)nn2)CCS(=O)(=O)N1Cc1ccc(-c2ccccc2C(F)(F)F)cc1 (stereo unspecified),-0.628% (inactive),–
CSc1ccccc1NC(=O)c1cc(Cl)sc1Cl,5.25% (inactive),–
COc1cccc2sc(N(CCCN(C)C)C(=O)CCS(=O)(=O)c3ccccc3)nc12,–,18.4 µM (active)
Cc1ccc(OCC(=O)Nc2ccc(Cl)c(-c3nc4ccccc4[nH]3)c2)cc1C,0.112% (inactive),–
O=C(CC(O)(C(F)(F)F)C(F)(F)F)Nc1ccc(Cl)c(Cl)c1,–,5.17 µM (active)
N#Cc1ccc[n+](CC(=O)c2ccc(O)c(O)c2)c1,24.8% (inactive),–
COC(=O)c1cc(NC(=O)CCS(=O)(=O)c2cc(Br)cc3c2N(C(=O)C2CC2)CC3)cc(C(=O)OC)c1,4.7% (inactive),–
CC[C@H]1CN2CCc3cc(OC)c(OC)cc3[C@@H]2C[C@@H]1C[C@H]1NCCc2cc(OC)c(OC)cc21,–,0.259 µM (active)
CCOCCOC(=O)C1=C(C)NC(=O)NC1c1ccc2c(c1)OCO2 (stereo unspecified),-14.7% (inactive),–
COc1ccc(OC)c(CNC(=O)Cn2nc(C)c3c(C)n(-c4ccccc4)nc3c2=O)c1,-12.2% (inactive),–
CCOC(=O)c1c(C)[nH]c(C)c1C(=O)COC(=O)/C=C/c1cccc([N+](=O)[O-])c1,3.02% (inactive),–
COC(=O)CC1Oc2ccccc2-n2cc(-c3ccccc3)nc21 (stereo unspecified),-0.952% (inactive),–
CCC(=O)N1CCc2cc(CNC(=O)Nc3ccccc3Cl)ccc21,-20.1% (inactive),–

Compound,"activity change, negative = cytotoxic",Potency
COc1cc(OC)cc(C(=O)NC(C(=O)N2CCC2)C(C)C)c1 (stereo unspecified),3.72% (inactive),–
CCCc1cc(-c2nc(-c3ccc(C)cc3)cs2)ccn1,–,11.6 µM (active)
Cc1cc2nc(NC(=O)c3ccc(S(=O)(=O)N4CCOCC4)cc3)sc2cc1C,22.1% (inactive),–
CN(C)c1ccc(/C=c2\[nH]c(=O)/c(=C/c3ccc(N(C)C)cc3)[nH]c2=O)cc1,0.186% (inactive),–
O=C(NCc1cccnc1)C(=O)NCC(c1cccnc1)N1CCN(c2ccccc2)CC1 (stereo unspecified),2.59% (inactive),–
O=C(Nc1cccc(Cl)c1)c1csnn1,1.29% (inactive),–
CN(Cc1cn(Cc2ccc(C(F)(F)F)cc2)nn1)C1CN(Cc2cn(Cc3ccc(C(F)(F)F)cc3)nn2)S(=O)(=O)C1 (stereo unspecified),–,10.3 µM (active)
Cc1cc(C)nc(NS(=O)(=O)c2ccc(NC(=O)c3cc(=O)c4ccc(C)c(C)c4o3)cc2)n1,-0.0966% (inactive),–
COc1ccc(Nc2cc(Sc3ccc(OC)cc3)ncn2)cc1,-20.2% (inactive),–
O=C(CCc1ccccc1)NCc1ccc2c(c1)CCN2C(=O)c1ccccc1,-4.5% (inactive),–
Cc1oc2c(c1C(=O)Nc1ccc(F)c(F)c1)C1=NCCN1C=N2,16.5% (inactive),–
Cc1ccccc1CNC(=O)c1cccc(NC(=O)c2nsc3ccccc23)c1,-18.2% (inactive),–
O=C(CSc1nnc(-c2ccncc2)n1-c1ccccc1)Nc1ccc(Cl)c(Cl)c1,-0.827% (inactive),–
COc1ccc(C(F)(F)F)cc1NC(=O)c1sc2nc(-c3cccs3)ccc2c1N,-8.83% (inactive),–
Cc1ccccc1CSCCNC(=O)C1CCN(S(=O)(=O)Cc2ccccc2)CC1,5.62% (inactive),–
COc1ccc(NC(=O)c2ccc3nc(C(C)C)oc3c2)cc1OC,-2.26% (inactive),–
Cc1cc(O)c(C(c2ccccc2)N2CCN(c3ccccc3F)CC2)c(=O)n1Cc1ccco1 (stereo unspecified),10.2% (inactive),–
CC(C)OC(=O)CN1C(=O)C(=O)c2ccccc21,–,18.4 µM (active)
O=[n+]1c2c(n([O-])c3cc(Br)ccc31)CCC2,2.63% (inactive),–
CC1(C)C=Cc2c(ccc(C(=O)/C=C/c3ccccc3)c2O)O1,9.25% (inactive),–
COc1ccc(CCNS(=O)(=O)c2ccc(C(=O)NCc3ccco3)cc2)cc1OC,0.297% (inactive),–
Cc1cccn2c(=O)c(C(=O)NC(C)c3ccccc3)cnc12 (stereo unspecified),-5.19% (inactive),–
COc1cccc(-c2cc3nc(NCCOc4ccccc4Cl)n(C)c(=O)c3s2)c1,0% (inactive),–
Cc1cc(C)nc(-n2nc(C)cc2NC(=O)c2ccc(F)cc2F)n1,-0.123% (inactive),–

Compound,"activity change, negative = cytotoxic",Potency
CCOC(=O)C(Cc1ccccc1)NC(=O)CCc1c(C)nc2c(c(C)nn2-c2ccc(C)c(C)c2)c1C (stereo unspecified),6.17% (inactive),–
Cc1nc2ccccc2c(=O)n1-c1ccc(NS(=O)(=O)c2ccc(F)cc2F)cc1,–,inactive
Cc1cc(C)cc(Nc2ncnc3onc(-c4ccc(F)cc4)c23)c1,-3.07% (inactive),–
COc1ccc(O)c(/C=N/N=C/c2cccc([N+](=O)[O-])c2)c1,4.17% (inactive),–
Cc1ccccc1-c1nc2cc(NC(=O)c3cccc(OCCC(C)C)c3)ccc2o1,0% (inactive),–
CCCN(CCC)c1c([N+](=O)[O-])c(=O)oc2ccccc12,8.54% (inactive),–
CC1=NNC(=O)C1CCC(=O)N/N=C\c1ccc(Cl)c(Cl)c1 (stereo unspecified),23.2% (inactive),–
CCN(CCCNC(=O)Cn1ncc2c([nH]c3ccccc32)c1=O)c1cccc(C)c1,8.56% (inactive),–
CC(=O)Nc1ccc(N2CCOCC2)c(C(=O)Nc2cccc(C)c2)c1,0.437% (inactive),–
NS(=O)(=O)c1ccc(NC(=O)C(=O)Nc2ccc3nc4n(c(=O)c3c2)CCCCC4)cc1,0.279% (inactive),–
COc1cccc(NC(=O)C2CCN(c3cc(C)nc4c(-c5ccc(Cl)cc5)c(C)nn34)CC2)c1,-0.208% (inactive),–
Cc1ccc(S(=O)(=O)CCC(=O)OCC(=O)N(C)Cc2ccccc2)cc1,11% (inactive),–
CCN(CC)S(=O)(=O)c1cc(C(=O)Nc2cc(S(=O)(=O)N3CCOCC3)ccc2N2CCCC2)ccc1F,-7.07% (inactive),–
O=C(/C=C/c1ccccc1)N1CCN(Cc2cc(=O)n3nc(-c4ccccc4F)sc3n2)CC1,-7.72% (inactive),–
COc1cc(C(=O)N2CCN(C(=O)COc3cccc(C)c3)CC2)cc(OC)c1OC,-6.07% (inactive),–
COc1cc(Cl)c(C)cc1Nc1nnc(-n2nc(C)cc2C)c2ccccc12,3.44% (inactive),–
O=C(NN=Cc1ccccc1O)NN=Cc1ccccc1O,–,14.6 µM (active)
Cc1ccc(C(=O)C[n+]2cc(-c3ccccc3)n3c2CCCCC3)cc1,–,8.2 µM (active)
CC(=O)c1ccc(NC(=O)C2CCN(S(=O)(=O)c3c(C)noc3/C=C/c3ccc(C)cc3)CC2)cc1,4% (inactive),–
Cc1cccc(NC(=S)NCc2ccc3[nH]c4c(c3c2)CCCC4)c1,–,16.4 µM (active)
Fc1ccc2[nH]c3c(N4CCN(Cc5ccc6c(c5)OCO6)CC4)ncnc3c2c1,–,18.4 µM (active)
CCN1CCN(C(c2cccnc2)c2cc(Cl)c3cccnc3c2O)CC1 (stereo unspecified),–,7.31 µM (active)
COc1cc2c(=O)c(S(=O)(=O)c3ccc(C(C)C)cc3)cn(Cc3ccccc3C)c2cc1OC,9.54% (inactive),–
Cc1c(Cl)cccc1-c1ccc(CNCCCSc2nnnn2C)o1,-9.56% (inactive),–

Compound,"activity change, negative = cytotoxic",Potency
S=C(NCCCc1cnc[nH]1)NCCCN(Cc1ccc(Cl)c(Cl)c1)c1ccc(Br)cn1,–,13 µM (active)
Cc1cccc(N2CCN(C(=O)c3ccc(Nc4nc5ccccc5n5nnnc45)cc3)CC2)c1C,10.5% (inactive),–
COc1ccc(CCNc2ncnc3c2cnn3-c2ccc(C)cc2)cc1,6.58% (inactive),–
Cc1cc(NC(=O)COc2ccccc2C#N)no1,4.1% (inactive),–
N#Cc1c(-c2cccs2)nc(SCC(=O)c2ccc(Br)cc2)[nH]c1=O,2.12% (inactive),–
CC(C)Cn1c(C2CC(=O)N(c3ccccc3Cl)C2)nc2ccccc21 (stereo unspecified),13.6% (inactive),–
Cc1cc(Cl)ccc1NC(=O)Cc1ccc(NC(=O)N2CCCCc3ccccc32)cc1,6.97% (inactive),–
CCOc1cc(/C=C(\C#N)c2nc(-c3cccs3)c(NC(C)=O)s2)ccc1O,–,8.2 µM (active)
CCn1c(SCC(=O)NC2CC2)nnc1-c1ccccc1OC,-6.53% (inactive),–
N#Cc1ccc(-c2cccs2)nc1SCc1ccc(Br)cc1,2.25% (inactive),–
COc1ccccc1CNC(=O)c1ccc(NC(=O)N2CC(C)Sc3ccccc32)cc1 (stereo unspecified),2.43% (inactive),–
CC(=O)Nc1cccc(-c2ccnc3c2CC(C)(C(=O)NCc2ccccc2)O3)c1 (stereo unspecified),–,2.91 µM (active)
Cc1cc(C)cc(NS(=O)(=O)c2ccc(-c3cc(C)no3)s2)c1,–,3.26 µM (active)
COc1cc(NC(=O)c2cc(C3CC3)nc3c2c(C)nn3-c2ccccc2)cc(OC)c1,2.42% (inactive),–
Cc1cccc(C)c1NC(=O)CCS(=O)(=O)c1cccc2nsnc12,19.3% (inactive),–
CC(=O)Nc1ccc(Nc2c3ccccc3nc3ccccc23)cc1,–,4.61 µM (active)
O=C(Nc1cc(Br)ccc1F)c1nc[nH]c1C(=O)NCc1ccccc1,-0.0726% (inactive),–
O=C(NNC(=O)c1ccc(Cl)nc1)c1ccc(Br)cc1,2.64% (inactive),–
Fc1ccc2nc(-c3ccccc3)nc(SCc3nnc(-c4ccccc4)o3)c2c1,15.5% (inactive),–
CCOc1ccc(Br)cc1CSC(=N)N,–,23.1 µM (active)
CC(C)C1N=C2c3ccccc3N=C(SCC(=O)c3ccc(O)c(O)c3)N2C1=O (stereo unspecified),–,23.1 µM (active)
Cc1ccc2c(c1)C1CN(C)CCC1N2C(=O)c1ccccc1NS(=O)(=O)c1ccc(F)cc1C (stereo unspecified),-7.9% (inactive),–
O=C(CSc1oc(-c2ccccc2)nc1S(=O)(=O)c1ccc(Br)cc1)NC1CCCCC1,4.96% (inactive),–
COc1ccccc1N1CCN(C(=O)c2cc(=O)c3cc(C)ccc3o2)CC1,–,13 µM (active)
